Laboratory results from PubChem BioAssay AID686979 (National Center for Advancing Translational Sciences (NCATS), 2013).
Screen size: about 420,000 compounds; about 50,000 (12%) were called active. Where a call stands in place of a potency, no number is given. Inconclusive results (about 26%) are left out. Calls follow the shape of the dose curve; as a rule, active = well fitted inhibition curve with a large enough effect; inconclusive = small, poorly fitted or top-dose-only effect; inactive = flat fitted curve, though single readings scatter. This excerpt belongs to a sample that is enriched for actives.

Assay: qHTS for Inhibitors of human tyrosyl-DNA phosphodiesterase 1 (TDP1): qHTS in cells in presence of CPT; also: nearly all actives have a fitted effect of over 55% in size
Details: chicken DT40 Tdp1-/-;hTDP1 cells + 20 nM CPT, ATP luminescence, 48 h; series mostly up to 46.2 µM
Summary of the method: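 Chicken DT40 Tdp1-/- cells complemented with human TDP1, 400 cells/well, exposed to compounds plus 20 nM camptothecin for at least 48 h at 37 C; viability read as ATP content by CellTiter-Glo luminescence.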
Potency is read from the fitted curve at half-maximal effect.

Structure (SMILES) | Potency
CC1CCCCC12NC(=O)N(CC(=O)OCC(=O)NCc1ccc(F)cc1)C2=O (stereo not given) | inactive
Cc1ccc(-n2ncc3c(=O)n(-c4ccc(C)c(C)c4)c(-c4ccco4)nc32)cc1 | 18.4 µM (active)
COc1cc(NC(=O)c2cc(-c3ccc(F)cc3OC(C)C)n[nH]2)cc(OC)c1OC | 14.6 µM (active)
CCOc1ccccc1N(CC)C(=O)Nc1cn(C)c(=O)c2ccccc12 | inactive
N#C/C(=C(/O)COc1cccc2ccccc12)c1nc2ccccc2[nH]1 | inactive
COC(=O)c1ccc(NC(=O)CSc2nncc3ccc(OC)c(OC)c23)cc1 | inactive
O=C(O)C(F)(F)C(NCc1ccccc1)c1ccccc1 (stereo not given) | inactive
C[C@H]1CN([C@@H](C)CO)C(=O)CCCn2cc(nn2)CO[C@@H]1CN(C)S(=O)(=O)c1ccc(-c2ccccc2)cc1 | inactive
Cc1c(Cl)cccc1NC(=O)CCS(=O)(=O)c1ccc2c(c1)oc(=O)n2C | inactive
CC(C)(C)NC(=O)Cn1c(SCC(=O)Nc2nccs2)nc2ccccc21 | inactive
Cc1ccc(C(=O)NCCSc2c(C)[nH]c3ccccc23)cc1C | 18.4 µM (active)
O=C(NCCN1CCOCC1)c1cnn(-c2nccc(-c3cccs3)n2)c1C1CC1 | inactive
O=C(Nc1ccc(Cl)cc1)C1c2cccc[n+]2CC(=O)N1Cc1ccc2c(c1)OCO2 (stereo not given) | 1.3 µM (active)
OC[C@@H]1CN(C2CCCC2)C[C@H](n2cnc3c(NC4CCC4)ncnc32)O1 | inactive
CCS(=O)(=O)C1=NSC2=NC(=O)/C(=C\c3ccc(OS(=O)(=O)c4ccccc4)cc3)C(=N)N21 | inactive
Cc1nn2c(=O)cc(COC(=O)c3cccc(NC(=O)COc4ccccc4Cl)c3)nc2s1 | inactive
O=C(NCCC1=CCCCC1)c1ccc(-n2cncn2)cc1 | inactive
CCC(c1nc2ccccc2[nH]1)n1c(=O)c(-c2cccs2)nc2ccccc21 (stereo not given) | 18.4 µM (active)
c1ccc2c(CSCc3nc4ccccc4[nH]3)cccc2c1 | 16.4 µM (active)
CC1C(=O)Nc2ccccc2N1C(=O)c1ccc(F)cc1F (stereo not given) | inactive
COc1cc2c(cc1OC)C(C)N(S(=O)(=O)c1cnc(Cl)c(Cl)c1)CC2 (stereo not given) | inactive
Cc1ccc(SCC(=O)Nc2ccc3c(c2)OCCO3)cc1 | inactive
CCOc1ccc(NS(=O)(=O)c2ccc(N)cc2)nn1 | inactive
O=C(COC(=O)c1n[nH]c2ccccc12)Nc1ccccc1Br | inactive
CN(C(=O)CCNC(=O)Cn1ccc2ccccc2c1=O)c1ccc(Br)cc1 | inactive
Cc1ccccc1C(=O)NCC(c1ccco1)N1CCc2ccccc21 (stereo not given) | inactive
CCOC(=O)c1ccc(NC(=O)CCn2c(=O)oc3ccccc32)cc1 | inactive

Structure (SMILES) | Potency
C=CCN(c1ccc(Cl)cc1)S(=O)(=O)c1cccc(C(=O)OCC(=O)N(C)C)c1 | inactive
CCc1nc2onc(C)c2c(=O)n1CC(=O)O | inactive
CC(Sc1nc2cc(Cl)ccc2s1)C(=O)Nc1ccc2c(c1)OCO2 (stereo not given) | inactive
Cn1c(SCC(=O)N2CCCC2)nnc1-c1cccs1 | inactive
CN(C)NC(=O)c1csnc1-c1c(Cl)cccc1Cl | inactive
CC(C)(C)n1cnnc1Sc1ccc([N+](=O)[O-])cn1 | inactive
Cc1ncc([N+](=O)[O-])n1CCOC(=O)c1ccc(Br)cc1 | inactive
O=S1(=O)CCC(NC(=S)SCc2ccccc2Br)C1 (stereo not given) | 8.2 µM (active)
C=CCn1c(SCC(=O)NC(=O)Cc2ccccc2)nc2ccccc2c1=O | inactive
COc1cccc(-c2coc3cc4oc(=O)c(CC(=O)O)c(C)c4cc23)c1 | inactive
CC(=O)Nc1ccc(C(=O)CSc2nc3ccc(C)cc3[nH]2)cc1 | inactive
CCc1ccccc1N1C(=O)CN(S(=O)(=O)CC)CC1(C)C(=O)NC1CCCCC1 (stereo not given) | inactive
CC(=O)Nc1cc2ccc(OC(C)=O)cc2oc1=O | inactive
COc1cc(OC)c(C2=NOC(C(=O)Nc3c(C)n(C)n(-c4ccccc4)c3=O)C2)cc1Cl (stereo not given) | inactive
Cc1ccc2[nH]c3c(=O)n(CC(=O)NCCc4ccc(Cl)cc4)ncc3c2c1 | inactive
O=C(CCc1nc(CN2CCN(S(=O)(=O)c3ccc(Br)cc3)CC2)no1)N1CCCCC1 | inactive
COc1ccccc1NC(=O)C1=C(C)Nc2ncnn2C1c1sccc1C (stereo not given) | inactive
COc1ccc(-c2ccc(=O)n(CC(=O)Nc3ccc(Br)cc3F)n2)cc1 | inactive
Cc1cc(N2CCN(c3cccc(C(F)(F)F)c3)CC2)n2nc(-c3ccccc3)nc2n1 | inactive
O=C(Cn1ccc2cc(S(=O)(=O)N3CCCC3)ccc21)NCc1ccccc1 | inactive
Cn1cc[n+](C)c1COc1ccc(C=O)cc1 | inactive
COc1ccc2[nH]cc(CCNc3ncnc4ccc(-c5ccc(C(=O)N(C)C)cc5)cc34)c2c1 | 20.6 µM (active)
O=C(c1ccc(Cl)c(S(=O)(=O)N2CCCCC2)c1)N1CCCCCC1 | inactive
CC1=CC(C)(C)NC(=S)N1c1ccccc1 | 20.6 µM (active)
CC(C)(C)CC(=O)Nc1nc(C(N)Cc2ccc(C(F)(F)F)cc2)cs1 (stereo not given) | 23.1 µM (active)
CC(=O)Nc1ccc(NC(=O)C(C)OC(=O)C2CC(=O)N(CCc3ccccc3)C2)cc1 (stereo not given) | inactive
Cc1ccc(NC(=S)NC2CCCC2)cc1 | inactive

Structure (SMILES) | Potency
C[C@@H]1CN([C@H](C)CO)C(=O)CCCn2nncc2CO[C@@H]1CN(C)S(=O)(=O)c1cccc(C#N)c1 | inactive
O=C(Nc1ccccc1)Nc1ccc(C(F)(F)F)cn1 | inactive
O=C(CN1CCCCCC1)Nc1ccc(Br)cc1[N+](=O)[O-] | inactive
Cc1ccc(OC(=O)c2ccccc2C(=O)OCC(F)(F)C(F)F)cc1 | inactive
COc1ccc(OCCCn2cccc2/C=C2/C(=N)N3OC(C)=CC3=NC2=O)cc1 | 18.4 µM (active)
CCOc1ccc(OCC)c(NS(=O)(=O)c2ccc3[nH]c(=O)ccc3c2)c1 | inactive
Cc1ccc(C)c(N2CCN(C(=O)Cc3c(C(=O)O)c(C)cn3C)CC2)c1 | inactive
CCc1ccccc1N1CN(Cc2ccco2)CNC1=S | inactive
Cc1cccc(C(=O)N2CCC(c3nc4ccccc4s3)CC2)c1 | inactive
CC(=O)Nc1ccc(NC(=O)CSc2nnc(COc3ccccc3C)n2CC2CCCO2)cc1 (stereo not given) | inactive
O=C(/C=C/c1ccc(F)cc1)NCCNC(=O)/C=C/c1ccc(F)cc1 | inactive
CC(C)NC(=O)N1CC[C@@]2(CCCN(C(=O)c3ccco3)C2)C1 | inactive
O=C(NCc1ccco1)c1cccn2c(=O)c3c4c(sc3nc12)CCCC4 | 9.2 µM (active)
CC1CCN(c2ccc(C(=O)Nc3nnc(C4CC4)s3)cc2[N+](=O)[O-])CC1 | inactive
O=C1NC[C@H](CCCCN2CCN(CCc3ccccc3)C(=O)C2=O)N(CC2CCCCC2)C1=O | inactive
COc1ccc(NC(=O)C(CC(C)C)NS(=O)(=O)c2ccc3c(c2)CCN3C(C)=O)cc1OC (stereo not given) | inactive
O=C(OC1CC2CC1[C@H]1CCCCN1C2=O)N1CCOCC1 (stereo not given in full) | inactive
CCOc1ccc(-c2cc(C(=O)N/N=C/c3ccc(O)cc3)c3ccccc3n2)cc1 | 1.84 µM (active)
O=c1oc2ccccc2c(CNc2ccccc2)c1[N+](=O)[O-] | inactive
CC12CCC(C(=O)N(c3cccc(Cl)c3)C1=O)C2(C)C (stereo not given) | inactive
Cc1ccc(C)c(C(=O)N2CCC(n3nccc3NC(=O)C3CC3)CC2)c1 | inactive
Cc1onc(-c2ccccc2)c1C(=O)N1CCN(S(=O)(=O)c2ccccc2C(F)(F)F)CC1 | inactive
N#CCSc1nc(-c2ccccc2)nc2ccc(F)cc12 | inactive
CCCCCCSc1ccc([C@@H]2[C@@H]3C(=O)N(CC)C(=O)[C@@H]3[C@]3(C(=O)OC)CCCCN23)cc1OC | 20.6 µM (active)
CC1OC(OCC2OC(Oc3c(-c4ccc(O)c(O)c4)oc4cc(O)cc(O)c4c3=O)C(O)C(O)C2O)[C@@H](O)C(O)C1O (stereo not given in full) | inactive
Cc1noc(C)c1CSCC(=O)Nc1nc2ccc(Oc3ccccc3)cc2s1 | inactive
O=C(CC1C(=O)NCCN1CC(c1ccccc1)c1ccccc1)NCCc1cn[nH]c1 (stereo not given) | inactive

Structure (SMILES) | Potency
Nc1ncnc2c1ncn2C1CC(O)C(CO)O1 (stereo not given) | 1.16 µM (active)
Cc1ccc(N=C2NC(=O)c3cccc([N+](=O)[O-])c32)cc1 | inactive
Cc1ccc(C(=O)NCC(=O)OCC(=O)NC2CCCCCCC2)cc1 | inactive
C/C=C/C(=O)OCC(=O)Nc1ccc(F)cc1Cl | inactive
COc1ccc(OCC(O)CN(C)C(=O)C(C)Oc2ccccc2)cc1 (stereo not given) | inactive
CC(NC(=S)Nc1ccc(OC(F)F)cc1)c1ccc(F)cc1 (stereo not given) | 14.6 µM (active)
COc1ccc(C2c3ccc(O)cc3Oc3ncn(CCCO)c(=N)c32)cc1OC (stereo not given) | inactive
COCCCNC(=O)CN1C(=O)CSc2ccc(S(=O)(=O)N3CCOCC3)cc21 | inactive
COc1ccc(N2CCN(Cc3ccc(Br)s3)CC2)cc1 | inactive
COC(=O)c1cc(OCC(=O)NC2CCCc3ccccc32)cc(C(=O)OC)c1 (stereo not given) | inactive
COCCCNC(=O)[C@H]1N2C(=O)c3ccccc3C2SC1(C)C (stereo not given in full) | inactive
CCOC(=O)c1ccc(-n2c(C)nc3c(cnn3-c3ccccc3C)c2=O)cc1 | inactive
Cc1ccc(N2C(=O)CC(NCc3ccc4c(c3)OCO4)C2=O)cc1Cl (stereo not given) | inactive
CCC(C)C(NC(=O)C1CCC(=O)N1C(=O)OCc1ccccc1)C(=O)NC(C(=O)N1CCCC1C(N)=O)C(C)CC (stereo not given) | inactive
Cc1ccc(C(=O)Nc2cccc3ncccc23)cc1[N+](=O)[O-] | inactive
O=C(Cc1ccc([N+](=O)[O-])cc1)Nc1ccc(C(=O)N2CCOCC2)cc1 | inactive
Cc1cccc(N(CC(=O)Nc2ccc(-c3nc4ccc(C)cc4s3)cc2)S(C)(=O)=O)c1 | 13 µM (active)
COc1cccc(C(=O)Nc2nnc(S(=O)(=O)N(C)c3ccccc3)s2)c1 | inactive
Cc1ccc(S(=O)(=O)c2c(COC(=O)c3cccc(Cl)c3)c(-c3ccccc3)nn2C)cc1 | 23.1 µM (active)
CCOC(=O)c1cc(-c2ccc(F)cc2)n(CC(=O)NCc2ccccn2)c1C | inactive
COc1ccc(N2CCN(CCNC(=O)Nc3cc(Cl)ccc3Cl)CC2)cc1 | inactive
COc1ccc(CNC(=O)C(NS(=O)(=O)c2cccc3nsnc23)C(C)C)cc1 (stereo not given) | inactive
COC(=O)c1ccccc1NC(=O)C1CCN(S(=O)(=O)c2cc(OC)ccc2OC)CC1 | 23.1 µM (active)
CCOC(=O)c1c(NC(=S)NC(=O)/C=C/c2cccs2)sc(C)c1C | 20.6 µM (active)
